Pf growth 96h = P. falciparum growth inhibition at 96 hour, primary screen for plastid delayed-death inhibitors | hit rate 6.9% among 320,000 | P. falciparum luciferase reporter growth, 96 h | Potency, µM (top dose mostly 28.7 µM), inactives show at the highest dose activity change, negative = inhibition, most hits filed as inhibitors; note: potency is the fitted concentration of half-maximal effect; % is set by controls: 0 for no effect and ±100 for the full control effect
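P. falciparum expressing integrated firefly luciferase, in erythrocytes at 2% hematocrit, 0.05% parasitemia, incubated with compounds 96 h at 37 C, 5% CO2. Growth inhibition read as loss of luminescence; two-generation exposure targets delayed-death apicoplast inhibitors.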
Shiga toxin inh = inhibitors of Shiga toxin in Vero cells; hit rate 9.2% among 290,000; AID 2315; Vero cells, Shiga toxin protein synthesis inhibition reporter; inhibition, % at 38.7 µM; in the data active = inhibition mostly above about 28%, no sharp cut-off; inactive = mostly below about 43%; note: 0% is about no effect
MARV entry inh = Marburg virus entry inhibition; Marburg virus pseudotyped entry inhibition, cell reporter; Potency, µM (top dose mostly 37.8 µM), for inactives: at the top dose activity change, negative = inhibition, actives largely listed as inhibitors; hit rate 1.8% among 300,000; AID 540276; calls by dose curve; tested in HEK293 cells; note: potency is the fitted concentration of half-maximal effect; % is set by controls: 0 for no effect and ±100 for the full control effect
Lassa entry inh = Lassa virus entry inhibition; Lassa virus pseudotype entry inhibition, cell reporter; Potency, µM (top dose mostly 37.9 µM), for inactives: at the top dose activity change, negative = inhibition, actives largely listed as inhibitors; hit rate 1.2% among 300,000; AID 540256; calls by dose curve; tested in HEK293 cells; note: potency is the fitted concentration of half-maximal effect; % is set by controls: 0 for no effect and ±100 for the full control effect; nearly all actives have a fitted effect of over 50% in size
CHX counter = affects cycloheximide protein synthesis inhibition readout, counter-screen; hit rate 12% among 300,000; cell reporter, cycloheximide protein synthesis inhibition counterscreen; max response, %; in the data active = max response mostly above about 13%, no sharp cut-off; inactive = mostly below about 14%; note: read at 38.3 µM for the half of the compounds with a filed dose; 0% is about no effect
Pf growth 48h = inhibits P. falciparum growth in the first generation, 48 h. P. falciparum luciferase growth in erythrocytes, 48 h. Potency, µM (highest dose often 28.7 µM), without a hit: top-dose activity change, negative = inhibition, actives largely listed as inhibitors. hit rate 5.9% among 310,000; note: potency is the fitted concentration of half-maximal effect; % is set by controls: 0 for no effect and ±100 for the full control effect
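Luciferase-expressing P. falciparum in infected erythrocytes (2% hematocrit, 0.1% parasitemia final) in RPMI 1640/0.5% Albumax were exposed to compound for 48 hours at 37 C, 5% CO2; growth read as luminescence.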
* = called active by the depositor; i = inactive; ? = inconclusive; . = not tested or not shown; [ ] = remark or other dose. The list is not random: actives were taken first. Their share in the collection is about 19%. Unless noted, calls come from the whole dose curve; as a rule, active = well fitted inhibition curve with a large enough effect; inconclusive = small, poorly fitted or top-dose-only effect, or another doubt; inactive = no such curve, though single readings can be large or run the other way.

SMILES	Pf growth 96h	Shiga toxin inh	MARV entry inh	Lassa entry inh	CHX counter	Pf growth 48h
CCCc1cc(=O)n2[nH]c(-c3ccccc3)cc2n1	?	70*	-8%[46.1 µM]	1%	30	195%
CC(C)Cn1c(=S)[nH]c2cc(C(=O)NCc3ccccc3F)ccc2c1=O	?	.	.	.	.	-22%
Cc1ccc(O)c(N/C=C/C(=O)c2ccc(F)cc2)c1	?	129*	?	-25%[46.1 µM]	43*	-17%
O=C(CN1C(=O)CSc2ccc(S(=O)(=O)N3CCCC3)cc21)NCc1ccc(F)cc1Cl	.	.	.	1%[46.1 µM]	.	.
Cc1cccc(C)c1NC(=O)C(c1ccccc1)N1CCC1=O (stereo not drawn)	12%	-11	29%	3%	-4	24%
COc1ccc(OCC(=O)Nc2cc(S(=O)(=O)N3CCCC3)ccc2OCC(F)(F)F)cc1	-5%	.	?	?	.	?
CCN(CC)S(=O)(=O)c1ccc(N2CCOCC2)c(NS(=O)(=O)c2ccc(C)cc2)c1	5.9µM*	-4	-15%	-20%	-2	?
COc1cccc(/C=N/NC(=O)c2c(-c3ccccc3)noc2C)c1OC	.	.	4%	-5%	.	.
Cc1nnnn1/C(=C\c1ccccc1)C(=O)OCC(=O)Nc1ccc(Cl)cc1F	18%	.	?	20µM*	.	?
Cc1ccc(NC(=O)c2ccc(CNc3c(N4CCOCC4)c(=O)c3=O)cc2)cc1	41%	-13	-8%	.	-5	.
O=C(OCC(=O)N1CCC(Cc2ccccc2)CC1)c1ccccc1F	20%	.	.	.	.	63%
COC(=O)N1C(=O)[C@](Cc2ccccc2)(c2ccccc2)N1C(=O)OC	31%	5	.	.	21*	32%
CCOC(=O)c1cccc(NC(=O)c2cnccn2)c1	309%	41	7%	9%	7	56%
O=C(Nc1ccc(N2CCCCC2)cc1)c1ccc2ccccc2n1	123%	78*	.	.	29*	345%
COc1cccc(/C=N/n2c(N)c(S(=O)(=O)c3cccs3)c3nc4ccccc4nc32)c1OC	?	26	-24%	-30%	-1	?
Cc1cc(N/N=C/c2ccc(Cl)cc2)nc(NCc2ccccc2)n1	0.74µM*	-5	?	?	12	1µM*
N#C/C(C(N)=O)=C1/CCc2ccccc2N1	-14%	1	?	25%	17	.
O=C(NCc1ccccc1)C(c1ccncc1)N(C(=O)c1ccccn1)c1ccccc1 (stereo not drawn)	57%	60*	18%[46.1 µM]	?	25*	17%
CCCOc1ccc(C(=O)Nc2ccc3c(c2)OCCO3)cc1	-38%	73*	?	?	36*	184%
O=C(N/N=C/c1ccccn1)c1c[nH]c2ccccc12	?	65*	?	?	49*	37%
CN1CCC[C@H]1c1cccnc1	37%	.	?	?	.	5%
O=C(CNC(=O)c1cccc(Br)c1)N/N=C/c1cccnc1	17%	-5	-1%[46.1 µM]	-3%[46.1 µM]	-2	19%
CC(=O)OC1CC[C@@]2(C)C(=CC[C@H]3[C@@H]4CC[C@H](C(C)=O)[C@@]4(C)CC[C@@H]32)C1 (stereo partly drawn)	.	-1	.	.	-4	.
CCOC(=O)C1CCN(C(=O)c2cn(C)c(=O)c3cc(OC)c(OC)cc23)CC1	-4%	-8	1%	17%	-5	-8%
O=C(c1cc2ccccc2oc1=O)N(Cc1ccc(F)cc1)C1CCS(=O)(=O)C1 (stereo not drawn)	26%	130*	.	.	64*	8%
SMILES	Pf growth 96h	Shiga toxin inh	MARV entry inh	Lassa entry inh	CHX counter	Pf growth 48h
O=C(NCc1ccccc1CN1CCCC1)c1cc2cc(Cl)ccc2o1	?	.	.	.	.	13µM*
CC1(C)CC(=O)C2=C(C1)Oc1ncn(CCCn3ccnc3)c(=N)c1C2c1ccccc1 (stereo not drawn)	?	-6	?	0%	-6	?
Cn1c(NC(=S)Nc2ccccc2)nc2ccccc21	?	65*	?	?	47*	?
O=C(NC(NC1CCS(=O)(=O)C1)C(Cl)(Cl)Cl)c1ccc(Br)cc1 (stereo not drawn)	?	-25	-24%	-2%	-5	33%
COc1ccc(CC(=O)n2nc(-c3ccc(Cl)cc3)nc2NCc2ccco2)cc1	153%	63	?	3%	23*	34%
CCOC(=O)Cn1c(=N)n(Cc2ccccc2)c2ccccc21	16%	-16	-4%[46.1 µM]	2%	-1	-2%
CCCCN(Cc1ccccc1)C(=O)C1CCC(=O)N(CCc2ccccn2)C1 (stereo not drawn)	?	-1	.	.	-2	-5%
Cc1cc(C)c(C(=O)CSc2nnc(N)s2)c(C)c1	2%	28	.	.	3	6%
O=C(CSc1ccc2c(c1)OCCO2)Nc1ccc(Br)cc1	69%	-32	0%	?	-1	38%
O=C(Nc1cccc2ccccc12)C12CC3CC(C1)CC(n1cnc([N+](=O)[O-])n1)(C3)C2	.	-10	?	?	-5	?
COc1ccc(CC(=O)Nc2ccc(-c3noc(-c4cc(OC)c(OC)c(OC)c4)n3)cc2)cc1	-19%	10	-36%	-23%	1	-15%
CCOC(=O)c1sc2nc3n(c(=O)c2c1C)CCCCC3	-1%	103*	?	4%	47*	67%
CC(=O)NNC(=O)c1[nH]c2ccc(Br)cc2c1-c1ccccc1	-1%	-10	.	.	-1	7%
O=C(NCCCN1CCOCC1)c1sc2cc([N+](=O)[O-])ccc2c1Cl	5%[5.75 µM]	6	?	?	10	0%
CN(C)C(=S)NC(=NCc1ccc([N+](=O)[O-])cc1)c1ccccc1	33%	16	.	.	-4	?
Cc1ccc(NC(=O)C2CCN(c3ncnc4c3nc3n4CCCCC3)CC2)cc1Cl	29%	-6	.	.	-9	-42%
O=C(O)CCSCC(=O)c1ccc2c(c1)OCCO2	7%	24	?	-19%	-1	-3%
O=C(CN1CCN(c2ccccc2F)CC1)NCc1ccccc1	-11%	13	14%	?	1	9%
CC(=O)NCCC(=O)N1CCCC(CNC(=O)c2ccc(-c3ccccc3)cc2)C1 (stereo not drawn)	0%	27	15%[46.1 µM]	8%[46.1 µM]	15*	27%
COc1ccccc1-c1nnc(Sc2nc([N+](=O)[O-])nn2C)o1	1.9µM*	-7	?	-27%	1	.
Cc1cc2nc(-c3ccccc3O)[nH]c2cc1C	.	.	?	-18%[46.1 µM]	.	.
N=c1c(C(=O)NCc2ccco2)cc2c(=O)n3ccccc3nc2n1CCc1ccccc1	.	35	?	?	19	0.93µM*
Cc1ccc(OCCOCCn2ccnc2)c(Br)c1	19%	75	9%	21%	31*	35%
O=C(CN1CCCc2ccccc21)N/N=C/c1ccccc1	-9%	22	?	13%	21*	-4%
O=c1ccc2ccc(OCCOc3cccc(Cl)c3)cc2o1	31%	66*	-16%[46.1 µM]	?	24*	45%
O=C(CSc1ccc2c(c1)OCCO2)Nc1ccc2c(c1)OCO2	.	-12	-8%	8%	15*	4%
